40 compounds from PubChem BioAssay (Tox21) can be followed below.

Inconclusive results are not listed. Where a call stands in place of a potency, no number is given. Calls of active or inactive are those of the source. Calls come from the whole dose curve; as a rule, active = well fitted cell-killing curve with a large enough effect in the repeat runs; inconclusive = weak or mixed curves; inactive = no such curve, though single readings can be large or run the other way.
Potency is the fitted concentration of half-maximal effect.

This assay can be described thus: qHTS assay to identify small molecule antagonists of the androgen receptor (AR) signaling pathway - cell viability counter screen (AID 743033; note: nearly all actives have a fitted effect of over 45% in size). The conditions noted are these: AR-bla HEK293 viability, CellTiter-Glo luminescence, 16 h; series mostly up to 58.5 µM. An excerpt: National Center for Advancing Translational Sciences [NCATS]
NIH Chemical Genomics Center [NCGC]
U.S. Environmental Protection Agency [EPA]
National Institutes of Environmental Health Sciences [NIEHS]
National Toxicology Program [NTP]
U.S. Food and Drug Administration [FDA]
Androgen receptor (AR), a nuclear hormone receptor, plays a critical role in AR-dependent prostate cancer and other androgen related diseases. Endocrine disrupting chemicals (EDCs) and their interactions with steroid hormone receptors like AR may cause disruption of normal endocrine function as well as interfere with metabolic homeostasis, reproduction, developmental and behavioral functions. To identify the compounds that inhibit AR signaling, GeneBLAzer AR-UAS-bla-GripTite cell line (Invitrogen, Carlsbad, CA, USA) containing a beta-lactamase reporter gene under control of an Upstream Activator Sequence (UAS) stably integrated into HEK293 cells was used to screen the Tox21 10K compound library. The cytotoxicity of the Tox21 compound library against the AR-bla cell line was tested in parallel by measuring the cell viability using CellTiter-Glo assay in the same wells.
Tox21 Assay Protocol Summary:
AR-bla cells were dispensed at 2,000 cells/5 uL of assay medium per well into black wall/clear-bottom 1536-well plates using a Multidrop Combi (ThermoFisher Scientific, Waltham, MA) dispenser. After the assay plates were incubated at a 37C and 5% CO2 for 4 hr, 23 nL of compounds dissolved in DMSO, positive controls or DMSO only was transferred to the assay plate by a Pintool station (Kalypsys, San Diego, CA), followed by addition of 1 uL of agonist (R1881) in culture medium using a Bioraptr Flying Reagent Dispenser (FRD) workstation (Beckman Coulter, Indianapolis, IN, USA). The plates were incubated at a 37C and 5% CO2 for 16 h. After 1 uL of LiveBLAzerTM B/G FRET substrate was added using a Bioraptr FRD, the plates were incubated at room temperature for 2 h and fluorescence intensity was measured by an Envision plate reader (PerkinElmer, Shelton, CT). For cell viability readout that measures cytotoxicity, 4 ul/well of CellTiter-Glo reagent was added into the assay plates using a Bioraptr FRD. After 30 min incubation at room temperature, the luminescence intensity in the plates was measured using a ViewLux (PerkinElmer) plate reader.
In general terms: In qHTS, concentration-response curves come from the screen itself.
With `CCC(CC)Nc1ccc(C)c(C)c1`, the Potency entry is “inactive”.
On to `CC1(c2ccccc2)OC(C(=O)O)=CC1=O` (stereo not given), for which the Potency result was “inactive”.
The value for `CCCCc1nc2cccnc2n1Cc1ccc(-c2ccccc2-c2nnn[nH]2)cc1` was “inactive”; that for `CN(C)CCN(Cc1ccc(Cl)cc1)c1ccccn1` was “inactive”; that for `CC(C)O.CC(C)O.CCOC(=O)/C=C(\C)O.CCOC(=O)/C=C(\C)O.[Ti]` was “inactive”.
Then `O=C(O)c1ccc(-n2nc(-c3ccccc3O)nc2-c2ccccc2O)cc1`, with “inactive”; and `COC(C)OC`, with “inactive”; and `OCCNCc1ccccc1`, with “inactive”.
The value for `CCCn1cnc2c1c(=O)n(CCCCC(C)=O)c(=O)n2C` was “inactive”; that for `COc1cc(Cl)c(OC)cc1N` was “inactive”.
Consider `CC[N+]1(CC)CCC(=C(c2ccccc2)c2ccccc2)C1C` (stereo not given), for which the Potency entry is “inactive”.
`CC1=CCCC(C)(C)C12CCC(C)O2` (stereo not given): the Potency entry is “inactive”.
The value for `O=CC1CC=CCC1` (stereo not given) was “inactive”; that for `Cc1cc(C(=O)O)ccc1[N+](=O)[O-]` was “inactive”; that for `CCOC(=O)C1=C[C@]2(CC)CCCN3CCc4c(n1c1ccccc41)[C@@H]32` was “inactive”.
The value for `C[C@H]1C[C@H]2[C@@H]3CCC4=CC(=O)C=C[C@]4(C)[C@@]3(Cl)[C@@H](O)C[C@]2(C)[C@@]1(O)C(=O)CO` was “inactive”; that for `O=C1c2ccccc2S(=O)(=O)N1CCCCN1CCN(c2ncccn2)CC1` was “inactive”.
Turning to `O=C1OC(CN2CCOCC2)CN1/N=C/c1ccc([N+](=O)[O-])o1` (stereo not given), the Potency result is “inactive”.
The value for `C[C@@H]1C[C@H]2O[C@@]3(O[C@@H]2C(C)(C)O)[C@H](O)[C@@]2(C)[C@@H]4CC[C@H]5C(C)(C)[C@@H](O[C@@H]6OC[C@@H](O)[C@H](O)[C@H]6O)CC[C@@]56C[C@@]46CC[C@]2(C)[C@@H]13` was “inactive”; that for `Cc1oc2c(NC(=O)c3c(Cl)cccc3Cl)cccc2c1C(C)(C)O` was “inactive”.
`CC(CC=O)c1ccccc1` (stereo not given): the Potency entry was “inactive”.
Then `CCCCCCCC/C=C\CCCCCCCC(=O)OCC`, with “inactive”.
For `CN1CCC(=C2c3ccccc3Sc3ccccc32)CC1`, the Potency was 23.9 µM (active).
Regarding `CCNc1cc(O)ccc1C`, the Potency entry was “inactive”.
Take `CCCCC(=O)OCC(=O)[C@H]1[C@H](C)C[C@H]2[C@@H]3C[C@H](F)C4=CC(=O)C=C[C@]4(C)[C@@]3(F)[C@@H](O)C[C@@]21C`: the Potency result was “inactive”.
In the case of `C1CCCNCCC1`, the Potency result was “inactive”.
`C=CC(=O)OCCOc1ccccc1`: the Potency result is “inactive”.
`CC(=O)[O][Al]`: the Potency result was “inactive”.
For the compound `O=C(O)c1nc(Cl)c(Cl)c(Cl)c1Cl`, the Potency result is “inactive”.
Turning to `OC(CN1CCC(Cc2ccc(F)cc2)CC1)c1ccc(Cl)cc1` (stereo not given), the Potency entry is “inactive”.
Then `c1cc(CCCc2ccncc2)ccn1`, with “inactive”.
Turning to `CCc1cc(C2=C(C(=O)O)N(c3ccccc3C(F)(F)F)S(=O)(=O)c3ccccc32)cc2c1OCO2`, the Potency entry was “inactive”.
For `CC(=O)[O][Al][O]C(C)=O`, the Potency entry is “inactive”.
In the case of `COC(C)(C)CCO`, the Potency result is “inactive”.
Then `CCC(C)c1cc(C(C)(C)C)c(O)c(C(C)(C)C)c1` (stereo not given), with “inactive”.
Then `C=C1[C@H]2CC[C@@H]3[C@H]2C(C)(C)CCC[C@]13C`, with “inactive”.
Then `COc1ccc(C)cc1[N+](=O)[O-]`, with “inactive”; and `CN1CCC(N(Cc2cccs2)c2ccccc2)CC1`, with “inactive”.
As to `NCc1ccccc1Sc1ccccc1CO`, the Potency result is “inactive”.
In the case of `CC(COCCO)OCCO` (stereo not given), the Potency entry is “inactive”.
